Source: PubChem
This is a sample that favours compounds with a hit; in the whole collection about 27% have one here.
CYP2C9 act: human CYP2C9 activators, primary screen, biochemical, luminescence. AID 1024, 2008. 1.4% of 96,000 active. activation factor at 5 µM. Cytochrome P450 2C9 (Homo sapiens), P11712. recombinant CYP2C9, luciferin-H conversion; hits give high values; factor 1 = untreated enzyme, 0 = blocked;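 active = activation factor of 2 or more for CYP2C9 at a 5 µM dose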;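 note: 0 = sulfaphenazole-blocked wells and 1 = vehicle-only wells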
CYP2C9 inh: blockers of cytochrome P450 2C9 activity – biochemical, luminescence, ADME assay, primary screen. P11712. CYP2C9 Supersomes, luciferin-H conversion. inhibition, % at 5 µM. 20% of 96,000 active. AID 777, 2007;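 active = blocking of liver enzyme CYP2C9 beyond about 50% at 5 µM, limit read from the data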
Cav32 inh: Cav3.2 calcium influx blockers – cell-based, Fluo-4 calcium fluorescence, FDSS, MLSMR library, primary screen; Voltage-dependent T-type calcium channel subunit alpha-1H (Homo sapiens), O95180; Cav3.2-expressing cells; hits give low values; B-score at 10 µM; 4% of 100,000 active; AID 449739, 2010;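 active = single-dose well whose peak fluorescence ratio is a statistical outlier from its plate by either plate-standardised score or position-corrected B-score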
CYP2C19 inhib: blockers of cytochrome P450 2C19 activity – biochemical, luminescence, ADME assay, primary screen; P33261; CYP2C19 Supersomes, luciferin-H EGE luminescence, 30 min; inhibition, % at 5 µM; 21% of 96,000 active;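 active = CYP2C19 inhibition above a set limit at 5 µM in the primary screen, cut at about 50% in these data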;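 note: plate controls were negative control wells for no effect and 2.5 mM tranylcypromine positive control for full effect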
CYP2C19 act: human CYP2C19 activators, primary screen, biochemical, luminescence; activation factor at 5 µM; 96,000 tested, under 10 active; AID 1025, 2008; recombinant CYP2C19, luciferin-H EGE luminescence; hits give high values; 0 = fully inhibited enzyme, 1 = untreated enzyme; Cytochrome P450 2C19 (Homo sapiens), P33261;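 active = activation factor of at least 2 at 5 µM in the primary screen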;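 note: 0 = wells with 2.5 mM tranylcypromine and 1 = vehicle-only wells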
Numbers without * were called inactive; . = no result given.

SMILES	CYP2C9 act	CYP2C9 inh	Cav32 inh	CYP2C19 inhib	CYP2C19 act
Clc1cccc(-c2nnc(SC/C=C/c3ccccc3)n2Cc2ccco2)c1	0.3	67.4*	0.297	64.7*	0.4
O=C(Cn1nc(-c2ccccc2)ccc1=O)NCCN1CCN(Cc2ccccc2)CC1	0.9	7.6	1.03	84.2*	0.2
COc1ccc(-c2nc(NC(=O)CSc3nnc(C)s3)ns2)cc1	0.9	9.7	1.17	9.9	0.9
CCSc1nc2sc3c(c2c(=O)[nH]1)CC(C)(CC)OC3 (stereo not drawn)	0.9	11.6	0.194	0.0	1
CCOc1ccc(C/C(N)=N/n2cnnc2)cc1	1.1	-7.2	0.56	-6.8	1.1
N#Cc1cc2ccccc2nc1SCC(=O)Nc1ccc(S(=O)(=O)N2CCCC2)cc1	0.1	89.6*	-1.49	37.5	0.6
Cc1nn(C(=O)c2ccco2)c(C)c1CN1C(=O)c2ccccc2C1=O	0	95.6*	-0.252	41.5	0.6
CCc1ccc(CN2CC(C(=O)O)CC2=O)cc1 (stereo not drawn)	1.2	-18.9	0.641	43.3	0.6
CCOC(=O)C(C)n1cnc2c(nnn2Cc2ccc(Cl)cc2)c1=O (stereo not drawn)	2.5*	-146.9	-4.48*	21.2	0.8
O=C(COc1ncnc2ccc(Br)cc12)NCc1ccc2c(c1)OCO2	0.8	18.5	-3.52	-5.0	1.1
CCn1c(SCC(=O)N2CCN(c3ccccc3)CC2)nnc1-c1c[nH]c2ccccc12	1.1	-10.8	-1.84	64.0*	0.4
CSc1cc(-c2ccc(Cl)cc2)c(C(=O)N2CCCC2)s1	0.8	16.3	-4.39*	9.6	0.9
Cc1nnc(NC(=O)CSc2nnc(-c3ccoc3C)n2CC(C)C)s1	0.5	46.2	-0.00857	41.2	0.6
CCOc1ccc(-c2nnc(SCc3nc4ccccc4[nH]3)n2N)cc1	0.9	12.6	0.144	21.4	0.8
CCN(CC)CC(=O)NCC1(c2ccccc2)CCOCC1	0.8	21.5	0.806	-1.5	1
O=C(CSc1nc2ccccc2s1)N1c2ccccc2Sc2ccc(Cl)cc21	0.6	37.1	.	-4.0	1
COc1ccc(NC(=S)NC(NC(=O)/C=C/c2ccccc2)C(Cl)(Cl)Cl)cc1 (stereo not drawn)	0.2	80.4*	-2.66	23.9	0.8
Cc1cccc(NC(=S)NCC2CCCO2)c1 (stereo not drawn)	1.2	-19.9	0.426	-11.5	1.1
Cc1ccc(NC2c3ncccc3C(=O)N2C2CCCCC2)cc1C (stereo not drawn)	0.8	17.2	0.77	43.9	0.6
COc1cc(C(=O)N2CCC(O)(c3ccccc3)CC2)cc(OC)c1OC	0.2	78.7*	-0.637	65.7*	0.3
O=C(NCC(c1cccnc1)N1CCN(c2ccc(F)cc2)CC1)c1ccccc1 (stereo not drawn)	0.8	20.7	-1.56	53.5*	0.5
COc1cc2c(C(=O)N3CCN(C)CC3)c(C)oc2cc1Br	0.9	5.3	0.199	34.8	0.7
CCC(=O)Nc1cc(-c2nn(C)c(=O)c3ccccc23)ccc1N1CCOCC1	0.4	62.5*	.	34.1	0.7
Cc1ccc(S(=O)(=O)N2CCOCC2)cc1C(=O)N1c2ccccc2Sc2ccccc21	0.4	61.3*	-4.18*	14.3	0.9
CCOC(=O)c1ccc(-c2ccc(CO)o2)cc1	0.8	24.2	0.76	12.0	0.9
SMILES	CYP2C9 act	CYP2C9 inh	Cav32 inh	CYP2C19 inhib	CYP2C19 act
COc1ccc(/C=N/NS(=O)(=O)c2ccc(C)cc2)cc1OC(=O)c1ccc(C)cc1	0.1	88.1*	-1.2	4.4	1
Cc1onc(-c2ccccc2)c1C(=O)Nc1cccnc1	0.5	50.1*	1.17	10.6	0.9
CC1CCC(C(=O)NC(C(=O)NCc2cccnc2)C(C)C)CC1 (stereo not drawn)	0.3	66.5*	0.149	41.4	0.6
COc1cc2c(cc1NC(=O)CN1CCN(S(=O)(=O)c3ccccc3F)CC1)oc1ccccc12	0.7	29.3	-0.305	17.5	0.8
O=C(Nn1c(-c2ccccc2)nc2ccccc2c1=O)C1CCC1	0.9	8.6	-0.037	13.3	0.9
COc1ccccc1CN(Cc1nc2ccccc2c(=O)[nH]1)C(=O)Nc1cccc(C)c1	0.4	56.7*	-2.81	67.3*	0.3
N#Cc1ccc(CSc2nnc(-c3ccccc3)n2Cc2ccco2)cc1	0.6	41.8	-2.48	12.0	0.9
